From PubChem BioAssay AID449762 (Southern Research Specialized Biocontainment Screening …, 2010)
In all, about 330,000 compounds went through this assay and about 1,900 (0.58%) were called active. About 4% were inconclusive and are not listed. These entries were drawn from the full list. Entries with a potency or affinity are not part of this list. Values without a mark were called inactive. No stated cut-off is given here; in the data, inconclusive means inhibition above about 70% without an active follow-up result; inactive means below that.

Test: M. tuberculosis growth inhibition, HTS (AID 449762);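 further: bacterial growth assessed after seven days of incubation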
Conditions: M. tuberculosis H37Rv growth inhibition, 7H9 media; at 25 µM; hits give high values
`COc1ccccc1OCC(=O)N(Cc1nnc(-c2ccccc2Cl)o1)C1CC1` gave an inhibition of 0.28%.
With `COCCN(Cc1ccccc1)P(=O)(O)c1ccccc1OCC(=O)O` the inhibition was -0.51%.
With `C/C(O)=C/c1nc2ccccc2[nH]c1=O` the inhibition was 3.14%.
For `Cc1ccc2oc(=O)c(/C=C(\O)c3ccccc3)nc2c1`, the inhibition was -2.76%.
With `CC(=O)Nc1ccc(NC(=O)C(C)Oc2ccc(C)nc2[N+](=O)[O-])cc1` (configuration not stated) the inhibition was 6.29%.
Work on `CCN(CCn1cccn1)C(=O)c1cc(COc2cccc3cccnc23)on1` yielded an inhibition of -3.82%.
Compound `CC(C)(C)c1ccc(C(=O)N2CCN(CCNC(=O)C(=O)NCc3ccccc3)CC2)cc1` has an inhibition of -0.83%.
`Cc1ccc(C(=O)N2CCN(CCNC(=O)C(=O)NCc3ccc(Cl)cc3)CC2)cc1` showed an inhibition of 4.33%.
`O=C(Nc1ccccc1)N(CCCN1CCOCC1)Cc1ccccc1F` showed an inhibition of -5.07%.
Work on `CCOC(=O)N1CCC2(CC1)CC(=O)c1c(ccc3oc(C(=O)O)c(C)c13)O2` yielded an inhibition of -2.67%.
`c1ccc2c(c1)CC(N1CCCCC1)c1ccccc1S2` (configuration not stated) showed an inhibition of 0.42%.
In the case of `COc1ccc2c(c1)CC(N1CCN(C)CC1)c1cc(OC)ccc1S2` (configuration not stated), the inhibition is reported as 9.95%.
For `O=C(Nc1cc([N+](=O)[O-])ccc1C(=O)NCCN1CCOCC1)c1ccccc1`, the inhibition was 5.18%.
`COCCn1c(SCc2nnc(-c3ccc(OC)c(OC)c3)o2)nnc1-c1ccncc1` gave an inhibition of 5.88%.
With `Cc1ccc(-c2nnc(NCc3nc4ccccc4[nH]3)c3ccccc23)cc1S(=O)(=O)N(C)C` the inhibition was -2.52%.
`Cn1c(-c2sc3cc(C(F)(F)F)cnc3c2-c2ccccn2)n[nH]c1=S` showed an inhibition of -2.76%.
`O=C(OCC(=O)N1CCCC1)c1ccccc1O` showed an inhibition of 3.14%.
`O=C(OCC(=O)N1CCCCCC1)c1ccccc1Br` gave an inhibition of 4.05%.
`CC1CN(C(=O)COC(=O)c2ccc(F)cc2Cl)CC(C)O1` (configuration not stated) gave an inhibition of 6.83%.
`CC12CCC(C(=O)NCCCN3CCOCC3)(C(Br)C1=O)C2(C)C` (configuration not stated) gave an inhibition of -0.09%.
In the case of `Cc1cc(Cc2c(O)[nH]c(=S)[nH]c2=O)ccc1OC(C)C`, the inhibition is reported as -6.7%.
`COC(=O)C1(CC2CC(c3ccccc3)=NO2)CCN(C(=O)OC(C)(C)C)CC1` (configuration not stated) showed an inhibition of 3.82%.
`Cc1cc(Cl)ccc1OCCCC(N)=O` gave an inhibition of -4.53%.
Compound `Cc1cc(Cl)ccc1OCCCC(=O)NN` has an inhibition of 13.1%.
In the case of `CCc1ccc(/C=C2/SC(=S)N(CCC(=O)NCCCN3CCOCC3)C2=O)cc1`, the inhibition is reported as -8.2%.
Compound `CN1CCN(c2ccc(NC(=O)c3ccc(-c4cccc([N+](=O)[O-])c4)o3)cc2)CC1` has an inhibition of 0.14%.
In the case of `CC(C)(C)C(=O)N1CCN(c2ccc(NC(=O)c3ccco3)cc2)CC1`, the inhibition is reported as 2.75%.
For `COCCN1CCN(C(=O)c2cc(COc3cc(C)ccc3C)on2)CC1`, the inhibition was -2.97%.
Compound `Cc1cnc(NC(=O)C2CCC(C(C)(C)C)CC2)s1` (configuration not stated) has an inhibition of -5.46%.
`Cc1cnc(NC(=O)CC2CCCC2)s1` gave an inhibition of 1.33%.
Work on `Cc1cccc(NC(=O)COC(=O)c2ccc3c(=O)n4c(nc3c2)CCC4)c1` yielded an inhibition of 0.33%.
With `CCNC(=O)NC(=O)C(C)On1nnc2ccc(S(=O)(=O)N(CC)CC)cc21` (configuration not stated) the inhibition was -3.62%.
With `C=CCSc1nc(N)c2c(C)c(C)sc2n1` the inhibition was -14.5%.
`O=c1c2c(-c3ccccc3)csc2ncn1/N=C/c1cccc([N+](=O)[O-])c1O` showed an inhibition of 0.37%.
With `O=c1c2c(-c3ccc(Cl)cc3)csc2ncn1/N=C/c1cccc([N+](=O)[O-])c1O` the inhibition was 3.59%.
`CCOC(=O)N1CCN(c2c(NCC3CCCO3)c(=O)c2=O)CC1` (configuration not stated) showed an inhibition of 2.94%.
`COC(=O)c1cccc(NC(=O)CSc2nnc(C)o2)c1` gave an inhibition of 3.7%.
`CCOc1ccc(CC2S/C(=N/c3ccccn3)NC2=O)cc1` (configuration not stated) showed an inhibition of -1.03%.
In the case of `Nc1ccc(CC2SC(=O)NC2=O)cc1` (configuration not stated), the inhibition is reported as -2.9%.
Compound `CCc1c(C(=O)Nc2ccc(OC)cc2)[nH]c(C)c1C(C)=O` has an inhibition of 0.65%.
In the case of `O=S(=O)(Nc1ncccn1)c1ccc(Cl)cc1`, the inhibition is reported as -3.71%.
For `CCC(=O)Nc1nc2nc(-c3ccccc3)cc(=O)n2[nH]1`, the inhibition was -4.67%.
For `CCCC(=O)Nc1nc2nc(-c3ccccc3)cc(=O)n2[nH]1`, the inhibition was -6.79%.
`Clc1cccc(Cl)c1COc1ccncc1` showed an inhibition of -7.66%.
`O=C(CNC(=O)c1ccccc1Cl)OC1CCOC1=O` (configuration not stated) showed an inhibition of 0.14%.
`O=C(Nc1ccc2nsnc2c1)C1CC1` showed an inhibition of 0.63%.
In the case of `CC(=O)c1cccc(NC(=S)NC2CC2)c1`, the inhibition is reported as -5.17%.
Compound `S=C(Nc1ccc2nsnc2c1)NC1CCCCC1` has an inhibition of -5.66%.
In the case of `CC(=O)c1cccc(NC(=S)NC2CCCCC2)c1`, the inhibition is reported as 0.31%.
Work on `CCc1c(C)sc(NC(=O)c2cc(-c3cc(OC)ccc3OC)on2)c1C#N` yielded an inhibition of 9.02%.
Work on `CCCCCCCCNC(CO)(CO)CO` yielded an inhibition of -13.8%.
Compound `O=C(C1=C[C@H](c2ccc(Br)cc2)C[C@H](OCCCCO)O1)N1CCOCC1` has an inhibition of 8.9%.
Compound `CCn1cc(CNC(=O)C2CCC(=O)N(C3CCCCCC3)C2)cn1` (configuration not stated) has an inhibition of -6.38%.
In the case of `COC(=O)C1=NNC(C(=O)c2ccco2)C1c1ccccc1` (configuration not stated), the inhibition is reported as 4.3%.
Work on `CCOC(=O)c1ccccc1NC(=O)COC(=O)C1CCCC1` yielded an inhibition of 27.5%.
Work on `CC[C@H](C)[C@@H](CNC)NC[C@@H](Cc1ccc(O)cc1)NCC(C)(C)C` yielded an inhibition of -12.2%.
Compound `CC[C@@H](C)[C@H](CN[C@H](CNC)[C@@H](C)O)NCCc1ccc(OC)cc1` has an inhibition of 0.9%.
Work on `CCCCN(CC)C(=O)CSc1nc2ccccc2c(=O)n1CC1COc2ccccc2O1` (configuration not stated) yielded an inhibition of 15%.
Compound `O=C(NCc1cccc(Cl)c1)c1cc(=O)[nH]c2ccccc12` has an inhibition of -6.18%.
`CCOC(=O)CN(C#N)c1nc(C)cc(C)n1` gave an inhibition of -0.56%.
In the case of `COC(=O)CN(C#N)c1nc(OC)nc(N(C)C)n1`, the inhibition is reported as 9.53%.
In the case of `O=C(COC(=O)c1ccccc1)Nc1cc(S(=O)(=O)N2CCCCCC2)ccc1Cl`, the inhibition is reported as -13%.
